± gives the standard deviation of the averaged measurements.
Columns and labels:
DLD1 [1] = assay: cell viability (CellTiter-Glo) relative to plate median (fraction of plate median); higher = more viable cells; details: 5 µM; treatment time 24 h; reporter: 7TFP
In short: (§1)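 Colorectal cancer cell lines stably carrying lentiviral TCF/Wnt firefly luciferase reporters (7TFP or TCF4/Wnt) were plated in 384-well plates and, 24 h later, given library compounds at a final 5 µM for 24 h. Firefly luciferase or CellTiterGlo luminescence was read on parallel plates with a Tecan F500 reader. Each well's signal was normalised to the plate median in webcellHTS2 (additive, without log transformation). Values are the mean of two independent replicates.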

HCT116 = assay: as above; details: 5 µM; treatment time 24 h; reporter: TCF4/Wnt
In short: as §1

SW480 [2] = assay: as above; details: 5 µM; treatment time 24 h; reporter: 7TFP
In short: as §1

DLD1 [3] = assay: TCF/Wnt firefly luciferase reporter signal relative to plate median (fraction of plate median); higher = higher Wnt reporter signal; details: 5 µM; treatment time 24 h; reporter: 7TFP
In short: as §1

SW480 [4] = assay: as above; details: 5 µM; treatment time 24 h; reporter: 7TFP
In short: as §1

| SMILES | cell viability (DLD1 [1]) | cell viability (HCT116) | cell viability (SW480 [2]) | TCF/Wnt firefly luciferase reporter signal (DLD1 [3]) | TCF/Wnt firefly luciferase reporter signal (SW480 [4]) |
| --- | --- | --- | --- | --- | --- |
| CCCCCCCCC(=O)NCc1ccc(O)c(OC)c1 | 1.04 ± 0.064 | 0.972 ± 0.025 | 0.981 ± 0.056 | 0.792 ± 0.14 | 0.822 ± 0.061 |
| O=C1C=CC(=O)c2c(O)cccc21 | 0.921 ± 0.035 | 0.972 ± 0.033 | 0.961 ± 0.016 | 1.03 | 1.08 ± 0.064 |
| CC1(C)C(=O)[C@@H]2O[C@@H]2[C@@]2(C)C1C[C@@H](O)[C@]1(C)C2CC[C@@]2(C)[C@H](c3ccoc3)OC(=O)C3OC321 (stereo partly drawn) [1,2alpha-EPOXYDEACETOXYDIHYDROGEDUNIN] | 1.01 ± 0.032 | 1.12 ± 0.099 | 1.01 ± 0.056 | 0.962 ± 0.013 | 0.957 ± 0.22 |
| CN(C)C(=S)SSC(=S)N(C)C | 0.722 ± 0.25 | 0.363 ± 0.021 | 0.997 ± 0.033 | 0.686 ± 0.13 | 0.508 ± 0.12 |
| COC(=O)C1=CO[C@@H](C)[C@@H]2CN3CC[C@@]4(C(=O)Nc5ccccc54)[C@H]3C[C@H]12 | 1.1 ± 0.085 | 1.07 ± 0.014 | 1.08 ± 0.035 | 1.02 ± 0.12 | 0.96 ± 0.028 |
| C[C@@H]1O[C@@H](O[C@H]2C[C@@H](O)[C@]3(CO)[C@H]4[C@H](O)C[C@]5(C)[C@@H](C6=CC(=O)OC6)CC[C@]5(O)[C@@H]4CC[C@]3(O)C2)[C@H](O)[C@H](O)[C@H]1O | 0.99 ± 0.085 | 0.401 ± 0.29 | 1.02 ± 0.14 | 0.128 ± 0.13 | 0.146 ± 0.12 |
| O=c1ccc2c(O)c3ccoc3cc2o1 | 1.005 ± 0.0071 | 0.8825 ± 0.005 | 1.02 ± 0.028 | 0.926 ± 0.037 | 0.886 ± 0.034 |
| COc1cc2c(cc1OC)[C@H](C)NCC2 | 0.962 ± 0.044 | 0.96 ± 0.13 | 0.9455 ± 0.00071 | 1.06 ± 0.085 | 1.07 ± 0.014 |
| FC(F)(F)c1cccc(N2CCNCC2)c1 | 1.04 ± 0.13 | 1.05 ± 0.086 | 1.02 ± 0.014 | 0.943 ± 0.015 | 1.02 ± 0.045 |
| O=[N+]([O-])O[C@@H]1CO[C@H]2[C@@H]1OC[C@@H]2O | 0.98 ± 0.018 | 1.06 ± 0.028 | 1.02 ± 0.03 | 0.989 ± 0.28 | 0.915 ± 0.12 |
| O=C(O)CF | 0.951 ± 0.049 | 0.968 ± 0.059 | 1.035 ± 0.0071 | 1.05 ± 0.014 | 1.07 ± 0.042 |
| CC(C)=CCCC1(C)C=Cc2c(O)c3c(c(CC=C(C)C)c2O1)OC12C(=CC4CC1C(C)(C)OC2(C/C=C(/C)C(=O)O)C4O)C3=O (stereo not given) | 0.911 ± 0.11 | 0.979 ± 0.016 | 0.996 ± 0.1 | 0.848 ± 0.069 | 0.921 ± 0.054 |
| COc1cc2occc2c2oc(=O)ccc12 | 0.986 ± 0.076 | 0.941 ± 0.11 | 0.95 ± 0.026 | 1.06 ± 0.17 | 0.818 ± 0.11 |
| Cc1cc(O)cc2oc(=O)c3c(O)cc(O)cc3c12 [Alternariol] | 0.914 ± 0.017 | 0.919 ± 0.013 | 1.01 ± 0.03 | 0.861 ± 0.12 | 0.992 ± 0.097 |
| Cc1ccc(/N=C/N(C)/C=N/c2ccc(C)cc2C)c(C)c1 | 1.01 ± 0.021 | 0.988 ± 0.074 | 0.975 ± 0.036 | 1.1 ± 0.057 | 0.927 ± 0.12 |
| c1cc2c(cc1[C@H]1OC[C@H]3[C@@H]1CO[C@H]3c1ccc3c(c1)OCO3)OCO2 | 1.03 ± 0.014 | 1.03 ± 0.13 | 0.952 ± 0.068 | 1.09 ± 0.064 | 0.932 ± 0.21 |
| CC(=O)O[C@@H]1CC[C@@]2(C)[C@@H](CC[C@@H]3[C@@H]2CC[C@]2(C)C(=O)CC[C@@H]32)C1 | 1.025 ± 0.0071 | 0.924 ± 0.28 | 1.01 ± 0.04 | 1.15 ± 0.035 | 1.08 ± 0.099 |
| O=c1[nH]c2ccccc2n1CCCN1CCC(n2c(=O)[nH]c3cc(Cl)ccc32)CC1 [Domperidone] | 0.898 ± 0.1 | 0.83 ± 0.042 | 0.94 ± 0.063 | 0.997 ± 0.09 | 0.814 ± 0.071 |
| COc1ccc(/C=C/c2cc(O)cc(O)c2)cc1 | 1.05 ± 0.057 | 1.01 ± 0.021 | 0.982 ± 0.018 | 1.25 ± 0.33 | 1.21 ± 0.099 |
| CCN1C[C@]2(COC)[C@H](O)C[C@H](OC)[C@@]34[C@@H]5C[C@@]6(O)[C@H](OC(=O)c7ccccc7)[C@@H]5[C@@](OC(C)=O)([C@@H]([C@H](OC)[C@H]23)[C@@H]14)[C@@H](O)[C@@H]6OC | 0.943 ± 0.066 | 1.04 ± 0.05 | 1.02 ± 0.06 | 0.931 ± 0.057 | 0.955 ± 0.19 |
| CCC(C)C(=O)OC1CC2(C)C(c3ccoc3)OC(=O)CC23OC2(C)OC34C(OC(=O)C(C)C)C3(O)C(OC(=O)C5(C)OC5C)C5(C)CC3(O)C(C)(C5CC(=O)OC)C14O2 (stereo not given) | 1.09 ± 0.071 | 1.12 ± 0.11 | 1.08 ± 0.014 | 1.045 ± 0.0071 | 1.13 ± 0.014 |
| COc1ccc(O)c2c(=O)c3c(OC)cc4c(c3oc12)C1C=COC1O4 (stereo not given) | 1.06 ± 0.057 | 1.03 ± 0.057 | 1.02 ± 0.028 | 1.01 ± 0.11 | 0.999 ± 0.044 |
| COc1ccc(C[C@H]2NC[C@H](O)[C@H]2OC(C)=O)cc1 | 0.831 ± 0.052 | 0.513 ± 0.065 | 1.06 ± 0.042 | 0.248 ± 0.011 | 0.357 ± 0.036 |
| Cc1ccc(O)cc1.Cc1cccc(O)c1.Cc1ccccc1O | 1.085 ± 0.0071 | 1.08 ± 0.14 | 1.01 ± 0.014 | 1.09 ± 0.064 | 1.09 ± 0.057 |
| O=c1c(O)c(-c2ccc(O)c(O)c2)oc2c(O)c(O)cc(O)c12 | 0.905 ± 0.12 | 1.1 ± 0.085 | 0.9465 ± 0.00071 | 0.9395 ± 0.0035 | 0.916 ± 0.033 |
| COc1cc([C@@H]2c3cc4c(cc3[C@H](O)[C@H]3COC(=O)[C@H]23)OCO4)cc(OC)c1OC | 0.903 ± 0.091 | 0.552 ± 0.075 | 0.95 ± 0.14 | 0.831 ± 0.34 | 0.783 ± 0.061 |
| Cc1nccc2c1[nH]c1cc(O)ccc12 | 0.984 ± 0.0099 | 0.978 ± 0.06 | 1.01 ± 0.018 | 1.01 ± 0.03 | 0.978 ± 0.046 |
| C[C@]12CCC3C(CC[C@H]4C[C@H](OS(=O)(=O)O)CC[C@]34C)C1CCC2=O (stereo not given in full) | 1.03 ± 0.021 | 1.02 ± 0.079 | 1.04 ± 0.061 | 0.755 ± 0.015 | 0.966 ± 0.039 |
| NC(=O)Cc1ccccc1 [Phenylacetamide] | 1.11 ± 0.071 | 1.005 ± 0.0071 | 1.01 ± 0.016 | 1.11 ± 0.14 | 1.11 |

From the supplement of paper PMC6522484
